Ten compounds from PubChem BioAssay (NCI) can be followed below.

Assay [1] can be described thus: NCI Yeast Anticancer Drug Screen. Data for the rad50 strain (AID 155).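 Also: 0% = growth of vehicle-only cultures of the same strain.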 Particulars: S. cerevisiae rad50 strain growth inhibition, active compounds read high. An outline of the steps:
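Relative growth inhibition (compound vs vehicle) was measured in yeast with a defined repair-gene alteration.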

The nature of assay [2]: NCI Yeast Anticancer Drug Screen. Data for the mec2-1 strain (AID 157). Particulars: S. cerevisiae mec2-1 strain, active compounds read high. An outline of the steps: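 Compounds were applied to mec2-1 yeast cells. Their growth was then compared with that of vehicle-treated cultures to give growth inhibition.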
The nature of assay [3]: NCI Yeast Anticancer Drug Screen. Data for the sgs1 mgt1 strain (AID 161).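 Also: 0% = growth of cultures given vehicle only.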 Particulars: S. cerevisiae sgs1 mgt1 strain, active compounds read high. An outline of the steps:
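This yeast growth screen uses a strain with defined DNA-repair lesions; compound-treated growth is compared with vehicle-treated growth.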

A short description of assay [4]: NCI Yeast Anticancer Drug Screen. Data for the cln2 rad14 strain (AID 165).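 Also: 0% = growth equal to vehicle treated cultures.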 Particulars: S. cerevisiae cln2 rad14 strain, active compounds read high. An outline of the steps: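 Strain: cln2 rad14 yeast, altered in cell cycle control and DNA damage repair. Read-out: growth inhibition vs vehicle.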
A short description of assay [5]: NCI Yeast Anticancer Drug Screen. Data for the bub3 strain (AID 167). The following applies: S. cerevisiae bub3 mutant strain, active compounds read high. The method in brief: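 Screening used yeast with an engineered genetic alteration affecting cell cycle control. Compound-exposed cultures were compared with vehicle cultures, and reduced growth was taken as inhibition.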

Assay [6] in a line: NCI Yeast Anticancer Drug Screen. Data for the mlh1 rad18 strain (AID 175). Particulars: S. cerevisiae mlh1 rad18 strain growth inhibition, active compounds read high. An outline of the steps:
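A repair-deficient yeast strain is exposed to test compound, and growth is scored relative to vehicle-treated controls.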

[7] abbreviates: at 5.0 µM (retest, dose inferred, filed as 0.5).
[8] abbreviates: at 50.0 µM (retest, dose inferred, filed as 5.0).

Structures are written as SMILES. About 79,000 compounds went through this panel and 15% of them were active in at least one assay; those are over-represented in the sample as a whole. A number with no mark means an inactive call. The source made the active and inactive calls. Rule as the data show it: active = growth inhibition above about 70%; inactive = the rest.

Take `Cc1cc(NC(=S)SC(C)C)ccc1Br`: the growth inhibition in assay [1] (setting [7]) was 5%; in assay [1] (setting [8]), 99% (active); in assay [1] (at 50.0 µM), 99.5% (active); in assay [2] (setting [7]), 0%; in assay [2] (setting [8]) it was 100% (active); in assay [2] (at 50.0 µM) it was 99.7% (active). The growth inhibition in assay [3] (setting [7]) was 2%; in assay [3] (setting [8]) it was 99% (active); in assay [3] (at 50.0 µM), 71.8% (active); in assay [4] (setting [7]), -19%; in assay [4] (setting [8]), 99% (active); in assay [4] (at 50.0 µM) it was 98.9% (active). Further, the growth inhibition in assay [5] (setting [7]) was 7%; in assay [5] (setting [8]), 99% (active); in assay [5] (at 50.0 µM), 99.5% (active); in assay [6] (setting [7]), -3%; in assay [6] (setting [8]), 99% (active); in assay [6] (at 50.0 µM), 99.3% (active).
In the case of `Cc1c2ccnc(-c3ccc(F)cc3)c2cc2c1[nH]c1ccccc12`, the growth inhibition is -3% in assay [1] (setting [7]); 1% in assay [1] (setting [8]); -0.35% in assay [1] (at 50.0 µM); -14% in assay [2] (setting [7]); 15% in assay [2] (setting [8]); -14.4% in assay [2] (at 50.0 µM). Also, the growth inhibition in assay [3] (setting [7]) was -26%; in assay [3] (setting [8]) it was 48%; in assay [3] (at 50.0 µM), 65.8%; in assay [4] (setting [7]), 7%; in assay [4] (setting [8]), 17%; in assay [4] (at 50.0 µM), -35.9%. Besides, the growth inhibition is -2% in assay [5] (setting [7]); 1% in assay [5] (setting [8]); -17.1% in assay [5] (at 50.0 µM); -3% in assay [6] (setting [7]); 11% in assay [6] (setting [8]); -5.15% in assay [6] (at 50.0 µM).
As to `CC(=O)O/C=C1\c2ccccc2CCC1c1ccc2ccccc2c1` (stereo not given), the growth inhibition in assay [1] (setting [7]) is 7%; in assay [1] (setting [8]), -5%; in assay [1] (at 50.0 µM), -4.45%; in assay [2] (setting [7]), -4%; in assay [2] (setting [8]), -13%; in assay [2] (at 50.0 µM), -23.9%. The growth inhibition is 1% in assay [3] (setting [7]); 11% in assay [3] (setting [8]); 0.3% in assay [3] (at 50.0 µM); -19% in assay [4] (setting [7]); -22% in assay [4] (setting [8]); 1.45% in assay [4] (at 50.0 µM). Besides, the growth inhibition in assay [5] (setting [7]) is 5%; in assay [5] (setting [8]), 4%; in assay [5] (at 50.0 µM), 27.9%; in assay [6] (setting [7]), 9%; in assay [6] (setting [8]), 9%; in assay [6] (at 50.0 µM), -0.15%.
As for `CC(C)[C@@H]1CC[C@@H](C)C[C@H]1OC(=O)NN`, the growth inhibition in assay [1] (setting [7]) was -8%; in assay [1] (setting [8]) it was 72% (active); in assay [1] (at 50.0 µM) it was 89.5% (active); in assay [2] (setting [7]) it was -30%; in assay [2] (setting [8]) it was 53%; in assay [2] (at 50.0 µM), 90.3% (active). For the same compound, the growth inhibition in assay [3] (setting [7]) was -8%; in assay [3] (setting [8]) it was 70% (active); in assay [3] (at 50.0 µM), 91.2% (active); in assay [4] (setting [7]) it was 1%; in assay [4] (setting [8]), -2%; in assay [4] (at 50.0 µM), 59.6%. For the same compound, the growth inhibition in assay [5] (setting [7]) was 6%; in assay [5] (setting [8]) it was 84% (active); in assay [5] (at 50.0 µM) it was 80.5% (active); in assay [6] (setting [7]) it was -6%; in assay [6] (setting [8]), 68%; in assay [6] (at 50.0 µM), 95.3% (active).
Take `O=S(=O)(CC(Br)CCl)c1ccccc1` (stereo not given): the growth inhibition is 2% in assay [1] (setting [7]); 72% (active) in assay [1] (setting [8]); 15.1% in assay [1] (at 50.0 µM); 2% in assay [2] (setting [7]); 55% in assay [2] (setting [8]); 31.3% in assay [2] (at 50.0 µM). Moreover, the growth inhibition in assay [3] (setting [7]) is -1%; in assay [3] (setting [8]), 46%; in assay [3] (at 50.0 µM), 40.5%; in assay [4] (setting [7]), 4%; in assay [4] (setting [8]), 17%; in assay [4] (at 50.0 µM), -62.6%. The growth inhibition was 5% in assay [5] (setting [7]); 38% in assay [5] (setting [8]); 54.8% in assay [5] (at 50.0 µM); 13% in assay [6] (setting [7]); 76% (active) in assay [6] (setting [8]); 57% in assay [6] (at 50.0 µM).
In the case of `Cn1cnc([N+](=O)[O-])c1Sc1ccc(Cl)cc1`, the growth inhibition in assay [1] (setting [7]) was 16%; in assay [1] (setting [8]), 93% (active); in assay [1] (at 50.0 µM), 93.8% (active); in assay [2] (setting [7]) it was 8%; in assay [2] (setting [8]), 92% (active); in assay [2] (at 50.0 µM) it was 76.9% (active). Besides, the growth inhibition in assay [3] (setting [7]) was 11%; in assay [3] (setting [8]), 98% (active); in assay [3] (at 50.0 µM) it was 90.9% (active); in assay [4] (setting [7]), 2%; in assay [4] (setting [8]), 61%; in assay [4] (at 50.0 µM), 42.2%. Further, the growth inhibition is 0% in assay [5] (setting [7]); 92% (active) in assay [5] (setting [8]); 83.2% (active) in assay [5] (at 50.0 µM); 5% in assay [6] (setting [7]); 97% (active) in assay [6] (setting [8]); 90.3% (active) in assay [6] (at 50.0 µM).
`CCN(CC)C(C)(C)C(=O)/C=C/c1ccc(Cl)cc1`: the growth inhibition was -5% in assay [1] (setting [7]); 69% in assay [1] (setting [8]); 2.2% in assay [1] (at 50.0 µM); -15% in assay [2] (setting [7]); 28% in assay [2] (setting [8]); 4.8% in assay [2] (at 50.0 µM). For the same compound, the growth inhibition in assay [3] (setting [7]) is 24%; in assay [3] (setting [8]), 87% (active); in assay [3] (at 50.0 µM) it was 24.9%; in assay [4] (setting [7]), -9%; in assay [4] (setting [8]), 26%; in assay [4] (at 50.0 µM) it was -5%. The growth inhibition in assay [5] (setting [7]) was 1%; in assay [5] (setting [8]), 82% (active); in assay [5] (at 50.0 µM), 54.5%; in assay [6] (setting [7]) it was 46%; in assay [6] (setting [8]), 94% (active); in assay [6] (at 50.0 µM), 19.7%.
As to `Cc1cc(Cc2ccccc2)ccc1O`, the growth inhibition in assay [1] (setting [7]) is 0%; in assay [1] (setting [8]), 66%; in assay [1] (at 50.0 µM) it was 51.2%; in assay [2] (setting [7]) it was -6%; in assay [2] (setting [8]), 39%; in assay [2] (at 50.0 µM), 96.4% (active). Besides, the growth inhibition is -1% in assay [3] (setting [7]); 50% in assay [3] (setting [8]); 55.8% in assay [3] (at 50.0 µM); -5% in assay [4] (setting [7]); 15% in assay [4] (setting [8]); 57.5% in assay [4] (at 50.0 µM). For the same compound, the growth inhibition in assay [5] (setting [7]) is -11%; in assay [5] (setting [8]), 47%; in assay [5] (at 50.0 µM), 81% (active); in assay [6] (setting [7]), 8%; in assay [6] (setting [8]) it was 60%; in assay [6] (at 50.0 µM), 41%.
Turning to `CC1(C)CC(=O)C(c2ccccc2[N+](=O)[O-])=C(O)C1`, the growth inhibition was 4% in assay [1] (setting [7]); 6% in assay [1] (setting [8]); 99.6% (active) in assay [1] (at 50.0 µM); 11% in assay [2] (setting [7]); 20% in assay [2] (setting [8]); 99.3% (active) in assay [2] (at 50.0 µM). The growth inhibition in assay [3] (setting [7]) is 4%; in assay [3] (setting [8]), 8%; in assay [3] (at 50.0 µM) it was 69.6%; in assay [4] (setting [7]), 5%; in assay [4] (setting [8]), 24%; in assay [4] (at 50.0 µM), 90.3% (active). The growth inhibition in assay [5] (setting [7]) was -6%; in assay [5] (setting [8]), -1%; in assay [5] (at 50.0 µM) it was 98.3% (active); in assay [6] (setting [7]), -2%; in assay [6] (setting [8]) it was 7%; in assay [6] (at 50.0 µM), 99.2% (active).
As for `CC(C)/C(Cl)=N\OC(=O)Nc1cccc(F)c1`, the growth inhibition was 14% in assay [1] (setting [7]); 65% in assay [1] (setting [8]); -5.85% in assay [1] (at 50.0 µM); -7% in assay [2] (setting [7]); 45% in assay [2] (setting [8]); 63% in assay [2] (at 50.0 µM). In addition, the growth inhibition was -6% in assay [3] (setting [7]); 96% (active) in assay [3] (setting [8]); 82.9% (active) in assay [3] (at 50.0 µM); 41% in assay [4] (setting [7]); 28% in assay [4] (setting [8]); 25.9% in assay [4] (at 50.0 µM). The growth inhibition in assay [5] (setting [7]) is -13%; in assay [5] (setting [8]), 82% (active); in assay [5] (at 50.0 µM), 69.7%; in assay [6] (setting [7]), -3%; in assay [6] (setting [8]) it was 28%; in assay [6] (at 50.0 µM) it was 50.8%.
